# Test results as given in the supplement of paper PMC10338343.
# ± gives the standard deviation.
# Test system: MILI (PIWIL2) piRISC loaded with L1MC piRNA (26 nt)
# Experiment: pre-steady-state target cleavage rate (min^-1); guide: L1MC piRNA 5'p-UAACUAAAUACUAUGCAAGCUGUAGG; MIWI and MILI are mouse PIWI proteins and EfPiwi is from a freshwater sponge; tags in brackets are library labels; higher = faster piRNA-guided slicing of the target
# Conditions: auxiliary factor: 500 nM mouse GTSF1
# How it was run: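 In this Cleave-'n-Seq assay, uncleaved targets were sequenced and normalised to depth and to weakly complementary targets. They came from a transcribed, DNA-blocked target RNA library […] mixed with 1 nM active affinity-purified piRISC carrying one synthetic guide, with or without 500 nM GTSF1 partner protein, in HEPES–potassium acetate buffer at 33 °C for 0–8 or 0–960 min. After three trials were pooled and k3 was capped at 0.0001 min^-1, the pre-steady-state cleavage rate was obtained from a burst-and-steady-state fit.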
# 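Further: 1 nM active piRISC with 0.1 nM target library at 33 °C single turnover.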
row,Sequence,pre-steady-state target cleavage rate
1,UCCUGGAUCAGCUUGCAUAGUACUUUAGUUA,0.14 ± 0.016
2,UCCUGGAUGUCGUUCAUAGUAUUUAGUUA,0.013 ± 0.0035
3,UCCUGGAUGUCGAAGCAUAGUAUUUAGAUA,0.00991 ± 0.0044
4,UCCUGGAUGUCGUUACAUAGUAUUUAGUUA,0.105 ± 0.011
5,UCCUGGAUGUCGAAGCAUAGUUUUUAGUUA,0.00892 ± 0.0039
6,UCCUGGAUGUCGAUGCAUAGUAUUUACAAA,0.0066 ± 0.0042
7,UCCUGCUACAGGUUGCAUAGUAUUUACAAA,0.0112 ± 0.0054
8,UCCUGGAUGUGCAUGCAUAGUAUUUACUUA,0.065 ± 0.018
9,UCCUGGAAGAGCUUGCUUAGUAUUUAGUUA,0.204 ± 0.016
10,UCCUGGAUCAGCUUGCAUAGUAUUAUAGUUA,0.283 ± 0.022
11,UCCUGGUACAGCUUGGUUAGUAUUUAGAAA,0.043 ± 0.016
12,UCCUGGAUGUCCAUGCAUAGUAUUAAGUUA,0.0665 ± 0.018
13,UCCUGGAUGUCCUUGCAAAGUAAUUAGUUA,0.018 ± 0.0064
14,UCCUGGAUGUCGUUGAAUAGUAUUUAGUUA,0.0817 ± 0.015
15,UCCUGGAUGAGCUUGGAUUGUAUUUAGUUA,0.0185 ± 0.0063
16,UCCUGGAUCAGCUUGCAUAGCAUUUAGUUA,0.08 ± 0.012
17,UCCUGGAUGUGCUUGCAUAGUCUUUAGUUA,0.0458 ± 0.011
18,UCCUGGAUCAGCUUGGAUACUAUUUAGUUA,0.0383 ± 0.01
19,UCCUGGUGACAGCUUGCAUAGUAUUUAGUUA,0.507 ± 0.044
20,UCCUGGAUGUCCUUGCUAAGUAUUUAGUUA,0.00944 ± 0.0051
21,UCCUGCUACAGCUUGGUAAGUAUUUAGAAA,0.0107 ± 0.0045
22,UCCUGGUACAGCUUGCAUAGAAUUUACUUA,0.0206 ± 0.011
23,UCCUCCUACACCUUCCAUAGUAUUUAGUUA,0.0308 ± 0.014
24,UCCUGGAUCAGCUUGCAUUGUAUAUAGUUA,0.183 ± 0.018
